The full data set covers some 8,800 targets. This sample favours those with a hit. About 0.5% of all pairs of compound and target were hits.
What was measured:
Assay in all cases: log2 fold change, soluble protein after heating vs DMSO (PISA); higher = thermal stabilisation; K562 lysate, 10 uM; active = over 0.2 and 3.5 SD of the protein, either way, in both replicates (recomputed)
ibrutinib = compound: C=CC(=O)N1CCC[C@@H](n2nc(-c3ccc(Oc4ccccc4)cc3)c3c(N)ncnc32)C1 [ibrutinib]
Method in brief: (§1)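 To prepare the extract, K562 pellets were dounce-homogenised in PBS pH 7.4 with 1 mM MgCl2, giving crude material at 1 mg/mL protein. This was treated with 10 μM compound for 30 min, then heated in aliquots for 3 min over 48°C-58°C before pooling and addition of NP-40 to 0.5% at 4°C. Centrifugation at 21,000xg for 90 min left soluble protein in the supernatant, which TMTpro 16plex LC-MS/MS quantified with equalised channel sums. Results are log-two fold changes in thermal stability compared with solvent controls, from duplicates.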

[1] = compound: CC(=O)c1cnc2ccc(-c3cc(Cl)c(O)c(Cl)c3)nc2c1N[C@H]1CC[C@H](CN(C)C)CC1
Method in brief: as §1

ralimetinib = compound: CC(C)(C)Cn1c(N)nc2ccc(-c3[nH]c(C(C)(C)C)nc3-c3ccc(F)cc3)nc21 [ralimetinib]
Method in brief: as §1

[2] = compound: CC(C)(O)CC(=O)NCCn1ccc2ncnc(Nc3ccc(Oc4cccc(C(F)(F)F)c4)c(Cl)c3)c21
Method in brief: as §1

[3] = compound: CC(C)C1=C2N=C(C=C(N2N=C1)NCC3=CC=CC=C3)NCCCCCCN
Method in brief: as §1

[4] = compound: CC1=C(C(CC(=O)N1)C2=CC=C(C=C2)C(F)(F)F)C(=O)NC3=C(C=C4C(=C3)C=NN4)F
Method in brief: as §1

[5] = compound: CC1=C(C2=C(C=C1)C(=O)C3=CC=CC=C3N2CCCN)C
Method in brief: as §1

[6] = compound: CC1=C(C=C(C=C1)NC(=O)C2=CC(=CC=C2)C(C)(C)C#N)NC3=CC4=C(C=C3)N=CN(C4=O)C
Method in brief: as §1

[7] = compound: CC1=C(C=C(C=C1)NC(=O)C2=CC(=CC=C2)N(C)C)NC(=O)C3=CC=C(C=C3)O
Method in brief: as §1

[8] = compound: CC1=CC=C(C=C1)SC2=C3C=C(SC3=CN=C2)C(=O)N
Method in brief: as §1

vemurafenib = compound: CCCS(=O)(=O)Nc1ccc(F)c(C(=O)c2c[nH]c3ncc(-c4ccc(Cl)cc4)cc23)c1F [vemurafenib]
Method in brief: as §1

[9] = compound: CCCS(=O)(=O)Nc1ccc(F)c(C(=O)c2c[nH]c3ncc(Cl)cc23)c1F
Method in brief: as §1

barasertib = compound: CCN(CCCOc1ccc2c(Nc3cc(CC(=O)Nc4cccc(F)c4)[nH]n3)ncnc2c1)CCOP(=O)(O)O [barasertib]
Method in brief: as §1

[10] = compound: CC[C@@H]1C(=O)N(C)c2cnc(Nc3ccc(C(=O)NC4CCN(C)CC4)cc3OC)nc2N1C1CCCC1
Method in brief: as §1

volasertib = compound: CC[C@@H]1C(=O)N(C)c2cnc(Nc3ccc(C(=O)N[C@H]4CC[C@H](N5CCN(CC6CC6)CC5)CC4)cc3OC)nc2N1C(C)C [volasertib]
Method in brief: as §1

[11] = compound: CCn1c(C(=O)N(C2CC2)C2CC2)cc2c3c(ncn3C)c(Nc3cc(C)n(C)n3)nc21
Method in brief: as §1

[12] = compound: CCn1cc(-c2ccnc3[nH]c(-c4cccc(CN(C)C)c4)cc23)c(-c2ccc(NC(=O)N(C)C)cc2)n1
Method in brief: as §1

[13] = compound: CN1CCC(CNc2ccc3ncc(-c4cccc(OC(F)(F)F)c4)n3n2)CC1
Method in brief: as §1

saracatinib = compound: CN1CCN(CCOc2cc(OC3CCOCC3)c3c(Nc4c(Cl)ccc5c4OCO5)ncnc3c2)CC1 [saracatinib]
Method in brief: as §1

sotrastaurin = compound: CN1CCN(c2nc(C3=C(c4c[nH]c5ccccc45)C(=O)NC3=O)c3ccccc3n2)CC1 [sotrastaurin]
Method in brief: as §1

Measured: log2 fold change

MCMBP (UniProt Q9BTE3)
inactive: ibrutinib 0.001 | [1] -0.007 | ralimetinib 0.016 | [2] 0.038 | [3] -0.009 | [4] 0 | [5] 0.008 | [6] 0.008 | [7] 0.011 | [8] 0.014 | vemurafenib -0.029 | [9] 0.019 | barasertib -0.007 | [10] 0.006 | volasertib -0.026 | [11] 0.043 | [12] 0.035 | [13] -0.032 | saracatinib 0.02 | sotrastaurin 0.015

MED17 (UniProt Q9NVC6)
Sequence of UniProt Q9NVC6 (Q9NVC6 whole entry, looked up): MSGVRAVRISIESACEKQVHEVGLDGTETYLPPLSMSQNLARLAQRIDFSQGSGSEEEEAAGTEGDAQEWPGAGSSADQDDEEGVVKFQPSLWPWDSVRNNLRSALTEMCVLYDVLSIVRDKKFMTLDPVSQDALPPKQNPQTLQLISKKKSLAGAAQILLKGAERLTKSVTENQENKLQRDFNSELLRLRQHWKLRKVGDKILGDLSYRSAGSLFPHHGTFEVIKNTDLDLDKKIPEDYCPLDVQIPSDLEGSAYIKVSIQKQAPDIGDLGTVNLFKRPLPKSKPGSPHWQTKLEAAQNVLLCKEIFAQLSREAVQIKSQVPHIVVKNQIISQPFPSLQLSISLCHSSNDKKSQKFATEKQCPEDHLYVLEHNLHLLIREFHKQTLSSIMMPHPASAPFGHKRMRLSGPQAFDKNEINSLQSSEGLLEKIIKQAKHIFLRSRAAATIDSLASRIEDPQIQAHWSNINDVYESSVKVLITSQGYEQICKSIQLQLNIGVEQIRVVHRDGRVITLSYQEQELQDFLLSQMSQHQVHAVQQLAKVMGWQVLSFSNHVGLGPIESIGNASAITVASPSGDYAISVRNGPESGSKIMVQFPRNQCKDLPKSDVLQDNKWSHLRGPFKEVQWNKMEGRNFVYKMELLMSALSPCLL
inactive: ibrutinib 0.018 | [1] 0.003 | ralimetinib 0 | [2] -0.003 | [3] -0.017 | [4] 0.04 | [5] 0.019 | [6] 0 | [7] 0.021 | [8] 0.001 | vemurafenib 0.028 | [9] 0.007 | barasertib 0.004 | [10] -0.023 | volasertib -0.02 | [11] 0.002 | [12] -0.037 | [13] 0.013 | saracatinib 0.01 | sotrastaurin 0.031

KNL1 (UniProt Q8NG31)
Sequence of UniProt Q8NG31 (Q8NG31 whole entry, looked up): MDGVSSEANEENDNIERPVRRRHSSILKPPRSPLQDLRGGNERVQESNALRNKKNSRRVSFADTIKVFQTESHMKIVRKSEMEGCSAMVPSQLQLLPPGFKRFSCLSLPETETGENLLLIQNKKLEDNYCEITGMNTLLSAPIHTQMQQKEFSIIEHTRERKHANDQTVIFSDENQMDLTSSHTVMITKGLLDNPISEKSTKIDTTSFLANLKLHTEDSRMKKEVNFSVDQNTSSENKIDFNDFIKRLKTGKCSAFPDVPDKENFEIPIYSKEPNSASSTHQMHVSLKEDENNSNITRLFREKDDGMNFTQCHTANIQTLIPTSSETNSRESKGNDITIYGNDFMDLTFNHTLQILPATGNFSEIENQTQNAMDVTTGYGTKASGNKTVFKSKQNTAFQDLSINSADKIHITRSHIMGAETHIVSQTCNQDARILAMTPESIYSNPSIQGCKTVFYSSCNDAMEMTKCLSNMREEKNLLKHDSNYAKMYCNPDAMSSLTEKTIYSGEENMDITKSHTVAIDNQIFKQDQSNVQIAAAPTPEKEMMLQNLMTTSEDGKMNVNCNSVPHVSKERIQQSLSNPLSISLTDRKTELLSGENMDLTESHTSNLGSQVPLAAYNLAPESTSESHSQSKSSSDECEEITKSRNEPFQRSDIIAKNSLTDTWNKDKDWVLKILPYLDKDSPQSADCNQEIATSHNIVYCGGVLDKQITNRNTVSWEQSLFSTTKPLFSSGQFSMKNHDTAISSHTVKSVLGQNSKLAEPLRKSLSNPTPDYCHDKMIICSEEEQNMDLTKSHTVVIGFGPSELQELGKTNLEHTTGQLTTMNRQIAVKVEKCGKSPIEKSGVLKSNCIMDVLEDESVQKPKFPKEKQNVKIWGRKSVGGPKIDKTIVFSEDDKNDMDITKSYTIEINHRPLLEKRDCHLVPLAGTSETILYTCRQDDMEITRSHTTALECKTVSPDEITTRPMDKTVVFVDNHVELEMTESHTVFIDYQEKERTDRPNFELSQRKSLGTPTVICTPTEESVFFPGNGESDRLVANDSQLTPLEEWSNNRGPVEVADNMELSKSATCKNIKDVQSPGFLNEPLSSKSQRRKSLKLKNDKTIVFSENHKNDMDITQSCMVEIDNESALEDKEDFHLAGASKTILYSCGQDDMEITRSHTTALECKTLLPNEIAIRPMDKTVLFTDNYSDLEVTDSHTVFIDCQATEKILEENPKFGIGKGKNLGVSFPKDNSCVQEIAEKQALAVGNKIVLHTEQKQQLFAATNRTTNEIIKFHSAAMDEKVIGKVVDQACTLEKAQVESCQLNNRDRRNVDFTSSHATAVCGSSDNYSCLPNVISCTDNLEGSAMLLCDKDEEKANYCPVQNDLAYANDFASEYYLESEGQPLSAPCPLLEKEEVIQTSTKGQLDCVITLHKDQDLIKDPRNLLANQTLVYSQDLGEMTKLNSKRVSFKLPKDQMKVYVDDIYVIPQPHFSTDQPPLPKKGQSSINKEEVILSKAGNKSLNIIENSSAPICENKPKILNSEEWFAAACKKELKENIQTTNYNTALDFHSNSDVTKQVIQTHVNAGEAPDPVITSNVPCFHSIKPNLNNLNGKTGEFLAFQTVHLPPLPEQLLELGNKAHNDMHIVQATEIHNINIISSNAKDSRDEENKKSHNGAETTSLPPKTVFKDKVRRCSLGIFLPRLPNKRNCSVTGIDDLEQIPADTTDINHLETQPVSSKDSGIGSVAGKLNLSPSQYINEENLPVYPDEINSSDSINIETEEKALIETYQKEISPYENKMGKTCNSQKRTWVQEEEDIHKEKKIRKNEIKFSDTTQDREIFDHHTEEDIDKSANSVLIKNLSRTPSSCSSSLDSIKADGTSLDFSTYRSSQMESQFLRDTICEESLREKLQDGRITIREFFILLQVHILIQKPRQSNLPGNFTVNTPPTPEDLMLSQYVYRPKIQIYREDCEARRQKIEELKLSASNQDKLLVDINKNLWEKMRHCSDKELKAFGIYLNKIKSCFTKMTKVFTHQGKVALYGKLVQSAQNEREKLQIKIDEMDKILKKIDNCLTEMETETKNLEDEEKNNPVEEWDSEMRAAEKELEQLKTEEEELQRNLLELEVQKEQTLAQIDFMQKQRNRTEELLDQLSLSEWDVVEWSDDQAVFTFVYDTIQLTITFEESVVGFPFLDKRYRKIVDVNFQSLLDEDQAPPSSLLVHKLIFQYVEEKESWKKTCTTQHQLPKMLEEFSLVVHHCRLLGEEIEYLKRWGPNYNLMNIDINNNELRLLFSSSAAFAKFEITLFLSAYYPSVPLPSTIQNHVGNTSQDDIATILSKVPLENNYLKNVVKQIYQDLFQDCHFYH
inactive: ibrutinib 0.009 | [1] -0.014 | ralimetinib 0.012 | [2] -0.032 | [3] 0.013 | [4] 0.012 | [5] -0.022 | [6] 0 | [7] 0.004 | [8] 0.012 | vemurafenib -0.031 | [9] 0.064 | barasertib 0.011 | [10] -0.015 | volasertib -0.044 | [11] -0.012 | [12] 0.015 | [13] 0 | saracatinib 0.006 | sotrastaurin 0.025

MAP2K4 isoform 2 (UniProt P45985)
inactive: ibrutinib 0.051 | [1] 0.316 | ralimetinib -0.029 | [2] -0.015 | [3] 0.042 | [4] -0.008 | [5] 0.006 | [6] -0.055 | [7] 0.033 | [8] -0.045 | [9] 0.243 | barasertib 0.09 | [10] -0.127 | volasertib -0.01 | [11] 0.04 | [13] -0.063 | saracatinib -0.063 | sotrastaurin 0.002
active: vemurafenib 0.601 | [12] 0.936

MAPK1 (UniProt P28482)
Sequence of UniProt P28482 (P28482 whole entry, looked up): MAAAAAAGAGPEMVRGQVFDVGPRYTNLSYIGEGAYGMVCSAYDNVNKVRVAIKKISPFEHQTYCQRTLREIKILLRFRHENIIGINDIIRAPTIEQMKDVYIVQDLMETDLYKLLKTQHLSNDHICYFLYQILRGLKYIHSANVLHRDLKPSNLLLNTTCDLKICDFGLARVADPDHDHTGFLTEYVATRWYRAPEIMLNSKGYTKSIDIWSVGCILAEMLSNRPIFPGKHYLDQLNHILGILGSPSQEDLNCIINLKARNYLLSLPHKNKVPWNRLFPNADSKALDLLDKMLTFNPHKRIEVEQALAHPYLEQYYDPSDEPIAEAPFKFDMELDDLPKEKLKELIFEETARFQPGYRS
inactive: ibrutinib 0.001 | [1] 0 | ralimetinib -0.066 | [2] 0.012 | [3] -0.029 | [4] -0.022 | [5] 0.023 | [6] -0.039 | [7] -0.03 | [8] 0.003 | vemurafenib -0.022 | [9] -0.072 | barasertib -0.015 | [10] -0.013 | volasertib -0.009 | [11] 0.004 | [12] 0.004 | [13] -0.023 | saracatinib 0.002 | sotrastaurin -0.007

LSG1 (UniProt Q9H089)
Sequence of UniProt Q9H089 (Q9H089 whole entry, looked up): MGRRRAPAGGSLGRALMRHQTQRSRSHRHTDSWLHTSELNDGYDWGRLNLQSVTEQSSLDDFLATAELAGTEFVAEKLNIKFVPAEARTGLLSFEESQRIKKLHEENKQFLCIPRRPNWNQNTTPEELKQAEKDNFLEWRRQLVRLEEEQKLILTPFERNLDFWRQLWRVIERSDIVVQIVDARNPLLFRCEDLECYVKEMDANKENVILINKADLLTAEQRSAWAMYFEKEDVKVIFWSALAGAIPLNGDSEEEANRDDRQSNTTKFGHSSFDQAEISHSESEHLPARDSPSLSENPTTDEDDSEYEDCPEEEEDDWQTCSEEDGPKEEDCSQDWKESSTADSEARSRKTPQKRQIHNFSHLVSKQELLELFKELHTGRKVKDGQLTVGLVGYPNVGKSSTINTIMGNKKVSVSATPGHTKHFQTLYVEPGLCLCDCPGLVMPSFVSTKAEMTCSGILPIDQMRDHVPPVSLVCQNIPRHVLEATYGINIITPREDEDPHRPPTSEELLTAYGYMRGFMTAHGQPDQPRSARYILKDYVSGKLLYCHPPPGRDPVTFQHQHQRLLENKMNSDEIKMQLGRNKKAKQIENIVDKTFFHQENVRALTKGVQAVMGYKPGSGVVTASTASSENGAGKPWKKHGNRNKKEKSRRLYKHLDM
inactive: ibrutinib -0.083 | [1] -0.033 | ralimetinib 0.026 | [2] 0.052 | [3] 0.032 | [4] 0.004 | [5] -0.187 | [6] 0.012 | [7] 0.013 | [8] 0.031 | vemurafenib -0.056 | [9] 0.046 | barasertib 0.037 | [10] -0.084 | volasertib -0.065 | [11] -0.01 | [12] -0.124 | [13] 0.064 | saracatinib 0.043 | sotrastaurin 0.024

MAP4 (UniProt E7EVA0)
inactive: ibrutinib 0.001 | [1] -0.009 | ralimetinib -0.038 | [2] -0.185 | [3] 0.036 | [4] -0.058 | [5] 0.008 | [6] 0.131 | [7] 0.005 | [8] -0.027 | vemurafenib -0.019 | [9] 0.01 | barasertib 0.04 | [10] 0.125 | volasertib -0.021 | [11] -0.141 | [12] -0.024 | [13] 0.029 | saracatinib 0.024 | sotrastaurin -0.008

LPIN1 isoform 7 (UniProt Q14693)
Sequence of UniProt Q14693 (Q14693 whole entry, looked up): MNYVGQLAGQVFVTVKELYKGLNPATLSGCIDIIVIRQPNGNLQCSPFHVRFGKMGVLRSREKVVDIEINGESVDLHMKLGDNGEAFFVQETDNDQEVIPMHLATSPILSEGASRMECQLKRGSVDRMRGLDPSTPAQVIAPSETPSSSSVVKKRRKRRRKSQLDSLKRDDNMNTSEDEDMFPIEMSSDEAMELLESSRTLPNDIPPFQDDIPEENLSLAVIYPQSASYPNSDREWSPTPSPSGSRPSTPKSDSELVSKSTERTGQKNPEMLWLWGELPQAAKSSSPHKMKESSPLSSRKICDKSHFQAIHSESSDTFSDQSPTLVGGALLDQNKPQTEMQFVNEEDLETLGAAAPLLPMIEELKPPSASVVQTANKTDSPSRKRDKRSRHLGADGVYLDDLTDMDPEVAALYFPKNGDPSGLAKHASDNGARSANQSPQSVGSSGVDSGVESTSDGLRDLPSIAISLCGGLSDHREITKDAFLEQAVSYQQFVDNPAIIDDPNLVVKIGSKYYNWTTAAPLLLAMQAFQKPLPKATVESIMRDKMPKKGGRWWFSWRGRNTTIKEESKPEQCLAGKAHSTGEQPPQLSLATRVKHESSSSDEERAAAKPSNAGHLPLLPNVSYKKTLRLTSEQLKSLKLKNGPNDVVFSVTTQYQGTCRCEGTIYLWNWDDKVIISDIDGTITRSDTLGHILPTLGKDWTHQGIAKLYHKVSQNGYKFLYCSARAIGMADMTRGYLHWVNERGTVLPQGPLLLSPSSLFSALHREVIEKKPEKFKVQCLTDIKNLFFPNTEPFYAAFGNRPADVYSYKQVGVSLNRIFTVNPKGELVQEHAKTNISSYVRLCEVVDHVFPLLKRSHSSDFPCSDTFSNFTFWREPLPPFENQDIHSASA
inactive: ibrutinib 0.02 | [1] 0.07 | ralimetinib 0.035 | [2] -0.025 | [3] -0.033 | [4] 0.066 | [5] 0.022 | [6] -0.016 | [7] 0.007 | [8] -0.009 | vemurafenib -0.057 | [9] 0.065 | barasertib 0.1 | [10] -0.057 | volasertib -0.002 | [11] -0.003 | [12] -0.052 | [13] -0.05 | saracatinib 0.024 | sotrastaurin 0.028
